Screens (PubChem)
CYP2C9 inhib – blockers of cytochrome P450 2C9 activity – biochemical, luminescence, ADME assay, primary screen; P11712; CYP2C9 Supersomes, luciferin-H conversion; inhibition, % at 5 µM; 96,000 compounds, 20% hits; AID 777, 2007;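 active = blocking of liver enzyme CYP2C9 beyond about 50% at 5 µM, limit read from the data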
E-sel TNF inh – E-selectin induction blockers in HUVEC – imaging, immunofluorescence, high content, primary screen; HUVEC TNFa-induced E-selectin immunofluorescence; inhibition, % at 2 µM; 120,000 compounds, 0.71% hits;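 active = inhibition above the batch mean plus 3 SD, and confirmed as a hit on visual image review, cut at about 43% in these data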
CYP2C9 act – human CYP2C9 activators, primary screen, biochemical, luminescence | 96,000 compounds, 1.4% hits | Cytochrome P450 2C9 (Homo sapiens), P11712 | activation factor at 5 µM | recombinant CYP2C9, luciferin-H conversion; active compounds read high; factor 1 = untreated enzyme, 0 = blocked;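 active = activation factor of 2 or more for CYP2C9 at a 5 µM dose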
CYP2C19 inhib – blockers of cytochrome P450 2C19 activity – biochemical, luminescence, ADME assay, primary screen; 96,000 compounds, 21% hits; AID 778, 2007; inhibition, % at 5 µM; CYP2C19 Supersomes, luciferin-H EGE luminescence, 30 min;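 active = CYP2C19 inhibition above a set limit at 5 µM in the primary screen, cut at about 50% in these data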
Target sequence (P33261 whole entry, looked up): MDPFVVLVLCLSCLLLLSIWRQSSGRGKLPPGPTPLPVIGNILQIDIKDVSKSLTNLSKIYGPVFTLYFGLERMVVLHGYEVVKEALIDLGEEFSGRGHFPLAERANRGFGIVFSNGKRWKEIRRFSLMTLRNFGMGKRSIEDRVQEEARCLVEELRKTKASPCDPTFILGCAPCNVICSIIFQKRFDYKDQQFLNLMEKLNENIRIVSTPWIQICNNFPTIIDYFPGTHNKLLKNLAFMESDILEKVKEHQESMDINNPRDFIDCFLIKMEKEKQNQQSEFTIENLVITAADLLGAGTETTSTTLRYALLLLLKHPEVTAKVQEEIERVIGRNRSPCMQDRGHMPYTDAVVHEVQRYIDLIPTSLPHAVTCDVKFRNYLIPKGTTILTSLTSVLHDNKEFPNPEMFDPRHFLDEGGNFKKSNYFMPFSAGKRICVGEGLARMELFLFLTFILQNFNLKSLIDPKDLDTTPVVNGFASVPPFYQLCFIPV
cytoskel mod – modifiers of F-actin cytoskeleton organization, primary screen, imaging, HUVEC, phalloidin staining, high-content imaging; HUVEC TNFa F-actin phalloidin imaging; inhibition, % at 2 µM; 91,000 compounds, 0.18% hits; AID 836, 2007;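 active = inhibition above the batch mean plus 3 SD and confirmed as a hit by visual image inspection, cut at about 30% in these data, passing the limit was not always enough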
CYP2C19 act – human CYP2C19 activators, primary screen, biochemical, luminescence; recombinant CYP2C19, luciferin-H EGE luminescence; active compounds read high; 0 = fully inhibited enzyme, 1 = untreated enzyme; activation factor at 5 µM; 96,000 tested, under 10 active; AID 1025, 2008;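 active = activation factor of at least 2 at 5 µM in the primary screen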
Of the large screens only hits and unclear results are named; the others gave an inactive call. Only some compounds are listed: those with a hit (about 22% of all), similar ones and a draw of the others.

CCOc1ccccc1NC(=O)N1CCC(NC(=O)c2ccccc2C)CC1	CYP2C9 act 2.3
Cc1ccc(S(=O)(=O)Cc2ccc(C(=O)N3CCN(c4ccc(F)cc4)CC3)o2)cc1	CYP2C9 inhib 73.5 (no result: E-sel TNF inh)
CCN(CC)c1cc(-c2ccccc2)ncn1	none (no result: CYP2C9 inhib, CYP2C9 act, CYP2C19 inhib, cytoskel mod, CYP2C19 act)
Cn1c(C(=O)O)c(CC(=O)Nc2ccc(F)cc2F)c2ccccc21	CYP2C9 inhib 95, CYP2C19 inhib 78
COc1ccc(Cl)cc1C(=O)CSc1nc(N)cc(N)n1	CYP2C9 act 4.1
CCCCOC(=O)C(C#N)c1nc2ccccc2nc1N1CCOCC1 (stereo not drawn)	CYP2C19 inhib 52
C=CCn1c(COc2ccc(F)cc2)nnc1SCC(=O)N1CC(=O)Nc2ccccc21	CYP2C9 act 2.1 (no result: cytoskel mod)
COc1ccc(S(=O)(=O)N(CCc2ccccc2)CC(=O)NCCCO)cc1	CYP2C19 inhib 51 (no result: cytoskel mod)
CCOc1ccc(NC(=O)CSc2nnc(C3CC3)n2C)cc1	none (no result: CYP2C9 inhib, CYP2C9 act, CYP2C19 inhib, cytoskel mod, CYP2C19 act)
CCNC(=O)CC(=O)Nc1ccccc1C(=O)O	none (no result: cytoskel mod)
CCOC(=O)NC(=O)/C(C#N)=N/Nc1ccc(F)cc1	none
O=C(NCCCc1ccccc1)c1ccncc1	CYP2C9 inhib 92.7, CYP2C19 inhib 98.0
O=C(COC(=O)c1oc2ccccc2c1COc1ccccc1)NCCN1C(=O)CSC1=O	none (no result: CYP2C9 inhib, CYP2C9 act, CYP2C19 inhib, cytoskel mod, CYP2C19 act)
O=C1CC(c2ccco2)Sc2nc3ccccc3n21 (stereo not drawn)	none (no result: E-sel TNF inh)
O=C(Cc1ccccc1)Nc1cccc(-c2nnc(-c3ccco3)o2)c1	CYP2C9 inhib 79.0, CYP2C19 inhib 84.4
NC(CC(=O)O)c1cccc(OCc2ccccc2)c1 (stereo not drawn)	none (no result: cytoskel mod)
COc1cccc(CN2CCCN(S(=O)(=O)c3ccc(Br)cc3)CC2)c1	CYP2C19 inhib 78.7
COC(=O)C(C)n1cnc2c(nnn2Cc2ccc(Cl)cc2)c1=O (stereo not drawn)	none
Clc1ccc(-c2nnc3sc(Cc4cccs4)nn23)c(Cl)c1	CYP2C9 inhib 78, CYP2C19 inhib 87 (no result: E-sel TNF inh)
O=C(c1ccccc1F)N1CCN=C1c1ccccc1	none (no result: CYP2C9 inhib, CYP2C9 act, CYP2C19 inhib, cytoskel mod, CYP2C19 act)
O=C(Nc1c(C(=O)Nc2ccccc2)cnn1-c1ccccc1)c1ccco1	none (no result: E-sel TNF inh)
CCN1CCN(C(=O)c2ccccc2N(Cc2ccccc2)S(=O)(=O)c2ccc(C)cc2)CC1	CYP2C19 inhib 72
CCn1c(C)cc2c(c1=O)C(c1ccccc1)C(C(=O)OC)=C(N)O2 (stereo not drawn)	none
COc1ccc(-n2c(CNC(=O)c3ccc(S(=O)(=O)N4CCCC4)cc3)n[nH]c2=S)cc1	none (no result: E-sel TNF inh)
c1ccc(OCCCc2nc(-c3cccnc3)no2)cc1	CYP2C19 inhib 63.9
O=C(/C(=C/c1ccccc1)c1ccccc1)N1CCCCC1	CYP2C9 inhib 74
COc1ccc(N(C(=O)C(C)C)S(=O)(=O)c2ccc3c(c2)n(C)c(=O)n3C)cc1	CYP2C9 inhib 65.1
Cc1ccn2c(C(=O)CSc3ccccc3Cl)c(C)nc2c1	none
COc1ccc(-n2ncc3c(=O)n(CC(=O)OCc4ccccc4)cnc32)cc1	none
CCCCC(=O)NCCc1cc2c(OC)ccc(OC)c2[nH]c1=O	CYP2C9 act 2.3 (no result: cytoskel mod)
CCCc1nc(N2CCCC2)c(C#N)c2c1CCCC2	CYP2C9 inhib 73
CCOc1ccc(N2C(=O)C3Sc4[nH]c(=O)sc4C(/C=C/c4ccccc4)C3C2=O)cc1 (stereo not drawn)	none (no result: CYP2C9 inhib, CYP2C9 act, CYP2C19 inhib, cytoskel mod, CYP2C19 act)
CSc1nsc(NC(=O)Cc2ccccc2)n1	CYP2C19 inhib 65
CCc1ccc(/C=C2\SC(=S)N(CCCC(=O)Nc3ccccn3)C2=O)cc1	none
O=C(NCc1ccco1)c1ccc(Cn2c(=O)c3sccc3n(Cc3cccc(F)c3)c2=O)cc1	CYP2C9 inhib 85, CYP2C19 inhib 87 (no result: E-sel TNF inh)
Cc1ccc(S(=O)(=O)Nc2ccc(Br)cc2/C=N/n2cnnc2)cc1	CYP2C9 inhib 62, CYP2C19 inhib 54
Cc1cccc(C(=O)NC(NCc2ccco2)C(Cl)(Cl)Cl)c1 (stereo not drawn)	CYP2C9 inhib 58
Cc1ccc(SCC(=O)c2ccc[nH]2)cc1	none (no result: CYP2C9 inhib, CYP2C9 act, CYP2C19 inhib, cytoskel mod, CYP2C19 act)
O=C1c2oc3ccccc3c(=O)c2C(c2cccnc2)N1Cc1ccco1 (stereo not drawn)	none
Cc1ccc2[nH]c(=O)c(CN(Cc3cccs3)Cc3nnnn3CC3CCCO3)cc2c1 (stereo not drawn)	none
Cc1ccc(C)c2[nH]c(=O)c(CCNC(=O)c3ccc(S(=O)(=O)N(C)C)cc3)cc12	CYP2C9 inhib 58.6 (no result: E-sel TNF inh)
CCC(=O)N1CCN(c2ccccc2NC(=O)COc2cc(C)ccc2C(C)C)CC1	CYP2C9 inhib 96, CYP2C19 inhib 93
Cc1nnc2n(-c3ccccc3)c(=O)c3c4c(sc3n12)CC(C)CC4 (stereo not drawn)	none
COc1ccc(Cn2c(CCCO)nc3ccccc32)cc1OC	CYP2C9 inhib 59.1, CYP2C19 inhib 90.8
CCC(C)(C)n1nnnc1CN1CCc2ccccc21	CYP2C19 inhib 61
CCOC(=O)c1nnn(-c2nonc2N)c1CNC(C)C	none
O=C(COc1ccc(Cl)cc1)N1CCN(C(=O)c2cccc(F)c2)CC1	none
COc1cccc2c(=O)n(CC(=O)Nc3ccc(F)cc3F)ccc12	CYP2C19 inhib 56.3
O=C(NCc1ccccc1)c1cc(S(=O)(=O)N2CCOCC2)ccc1F	none (no result: cytoskel mod)
O=C(CN(C(=O)c1cc2c(s1)CCC2)C1CCCC1)NCc1cccs1	CYP2C9 inhib 81.9, CYP2C19 inhib 65.7
CN(C)c1ccc(-c2nnn(CC(=O)N3c4ccccc4CCc4ccccc43)n2)cc1	CYP2C9 inhib 77, CYP2C19 inhib 71
CCn1nc(NC(=O)c2ccncc2)c2cc3ccc(C)cc3nc21	CYP2C9 inhib 60, CYP2C19 inhib 63 (no result: E-sel TNF inh)
Cc1ccc(-n2c(SCC(N)=O)nnc2-c2ccc(S(=O)(=O)N3CCCCC3)cc2)c(C)c1	CYP2C9 inhib 82
CC(=O)N=c1sc2nc3ccccc3nc2n1N(C(C)=O)C(C)=O	none (no result: cytoskel mod)
Cc1cc(Cl)ccc1OC(C)c1nnc(N)s1 (stereo not drawn)	CYP2C19 inhib 61
CSc1nc(C)cc(OCNC(=O)c2cccs2)n1	none (no result: E-sel TNF inh)
COc1ccc(C(NC(=O)c2ccco2)c2ccc(OC)c(OC)c2)cc1OC	CYP2C9 inhib 61, CYP2C19 inhib 72
O=C(NCCc1ccc(O)cc1)c1ccc(Cl)cc1	CYP2C9 act 2.3 (no result: E-sel TNF inh)
O=C1Cc2ccccc2C(=O)N1Cc1ccccc1	CYP2C19 inhib 85 (no result: cytoskel mod)
COC(=O)c1cc(OC)c(OC)cc1NC(=O)C1CCC(=O)N1S(=O)(=O)c1ccc(C)cc1 (stereo not drawn)	none
